Experimental data: PubChem BioAssay (NCATS)
Several values for one entry are separate records, joined by “and”; a condition that tells them apart may be missing. Equal entries are not always repeated. Inconclusive results are not listed. Activity calls are given as the source filed them. Calls follow the shape of the dose curve; as a rule, active = well fitted inhibition curve with a large enough effect; inconclusive = small, poorly fitted or top-dose-only effect; inactive = flat fitted curve, though single readings scatter.

tested on: HEK293; test: Cytotoxic Profiling of Annotated Libraries Using Quantitative High-Throughput Screening (AID 1296008); conditions: Five cell lines viability, CellTiter-Glo ATP luminescence, 48-72 h; max response: stronger effect = lower value; also: nearly all actives have a fitted effect of over 60% in size
Source text: Cell-based phenotypic screening is a commonly used approach to discover biological pathways, novel drug targets, chemical probes and high-quality hit-to-lead molecules. Many hits identified from high-throughput screening campaign are ruled out through a series of follow-up potency, selectivity/specificity, and cytotoxicity assays. Prioritization of molecules with little or no cytotoxicity for a more in-depth downstream evaluation influence the future direction of projects, so cytotoxicity profiling of the screening libraries at early stage is essential for increasing the likelihood of candidate success. […] For the annotated library, we also examined the primary targets and mechanistic pathways regularly associated with cell death. To our knowledge, this is the first study to use high-throughput screening to profile large libraries for cytotoxicity assessment in both normal and cancer cell lines. In summary, the results generated here constitutes a valuable resource for the scientific community and provides insight on identifying cytotoxic compounds with particular mechanisms of action, and prioritizing compounds with suitable cytotoxicity profile for further evaluation.
A pintool (Kalypsys) was used to transfer 23 nL of compound solution to the 1536-well assay plates. After 48 or 72 hr incubation at 37 degree Celsius, 5% CO2 and 95% humidity, 2.5 uL of CellTiter-Glo (Promega) was dispensed into each well using a dispenser (Aspect Automation, St. Paul, MN) with solenoid valves (Lee Valves, Westbrook CT). Plates were left at room temperature for 10 min before imaging the ATP-coupled luminescence using a ViewLux microplate imager (PerkinElmer, Waltham, MA).
% is scaled to controls: 0 for no effect and ±100 for the full control effect; potency is read from the fitted curve at half-maximal effect.

Structure (SMILES) | max response | outcome | Potency
CC(=O)OCC1=C(C(=O)O)N2C(=O)[C@@H](N)[C@H]2SC1 | 0.778% (inactive) and -3.29% (inactive) |  | 
Clc1ccccc1N1CCNCC1 |  | inactive | 
CN1C(=O)COc2c(C(=O)NC3CN4CCC3CC4)cc(Cl)cc21 (stereo not given) | -5.69% (inactive) and -2.96% (inactive) |  | 
CNC(C)(C)Cc1ccccc1 | -3.64% (inactive) |  | 
Nc1nc(N)nc(NC2CC2)n1 | -46.2% (inactive) |  | 
CCN(CC)CCc1c[nH]c2ccccc12 | -22% (inactive) |  | 
C#C[C@]1(O)CC[C@H]2[C@@H]3CCC4=CC(=O)CC[C@]4(C)[C@H]3CC[C@@]21C | 2.42% (inactive) |  | 
CC(C)c1cccc(C(C)C)c1O | -6.49% (inactive) | inactive | 
CC(C)c1c(CN(C)C(C)Cc2ccccc2)n(C)n(-c2ccccc2)c1=O (stereo not given) |  |  | 8.41 µM (active)
O=C(O)/C=C\C(=O)O | -3.36% (inactive) |  | 
C[C@]12CC[C@@H]3c4ccc(OC(=O)N(CCCl)CCCl)cc4CC[C@H]3[C@@H]1CC[C@@H]2OP(=O)(O)O | -12.2% (inactive) |  | 
CN1CCC(O)(c2ccc(F)cc2)C(C(=O)c2ccc(F)cc2)C1 (stereo not given) | 3.5% (inactive) |  | 
O=C(N/N=C/c1ccc([N+](=O)[O-])o1)c1cc([N+](=O)[O-])cc([N+](=O)[O-])c1O | 1.49% (inactive) |  | 
NC(=O)CS(=O)C(c1ccccc1)c1ccccc1 (stereo not given) | 2.52% (inactive) |  | 
COc1cc(CC(C)N)cc(OC)c1OC (stereo not given) | -9.05% (inactive) |  | 
CC(C)N(CCC(C(N)=O)(c1ccccc1)c1ccccn1)C(C)C (stereo not given) | -72.3% (inactive) |  | 
CC(C)(N)Cc1ccccc1Cl |  | inactive | 
Nc1ccccc1C(=O)O | -5.49% (inactive) |  | 
COP(=S)(OC)Oc1ccc(S(=O)(=O)N(C)C)cc1 | -6.52% (inactive) |  | 

Structure (SMILES) | max response | outcome | Potency
NNc1ccccc1 | 3.08% (inactive) |  | 
CNCC(=O)c1ccc(O)c(O)c1 | 3.33% (inactive) |  | 
C[C@H]1[C@@H]2Cc3ccc(O)cc3[C@@]1(C)CCN2C | -19.5% (inactive) |  | 
CC(=O)C1CCOC1=O (stereo not given) |  | inactive | 
COC(=O)[C@@H](N)CCCN/C(N)=N/[N+](=O)[O-] |  | inactive | 
CC(=O)NC1CCSC1=O (stereo not given) |  | inactive | 
O=C1CN=C(c2ccccc2)c2cc([N+](=O)[O-])ccc2N1 | -13.4% (inactive) |  | 
CCOC(=O)CC(SP(=S)(OC)OC)C(=O)OCC (stereo not given) |  | inactive | 
Nc1ccc([As](=O)(O)O)cc1 | -6.15% (inactive) |  | 
CCN(CCO)CCn1c(Cc2ccccc2)nc2c1c(=O)n(C)c(=O)n2C | -6.17% (inactive) |  | 
CC(NC(C)(C)C)C(=O)c1cccc(Cl)c1 (stereo not given) | -3.26% (inactive) and -3.1% (inactive) | inactive | 
CCC(C)(C)c1ccc(O)cc1 |  | inactive | 
COc1ccc2c(c1OC)C(=O)O[C@H]2[C@@H]1c2cc3c(cc2CCN1C)OCO3 | -2.03% (inactive) |  | 
COc1cc(OC)c(OC)cc1C=O | -6.96% (inactive) | inactive | 
CCCCCN(C)CCC(O)(P(=O)(O)O)P(=O)(O)O | -18.4% (inactive) |  | 
Nc1ccccc1 |  | inactive | 
O=C1OC(c2ccc(O)c(S(=O)(=O)O)c2)(c2ccc(O)c(S(=O)(=O)O)c2)c2c(Br)c(Br)c(Br)c(Br)c21 |  | inactive | 
NC(=O)c1cc([N+](=O)[O-])cc([N+](=O)[O-])c1 | -2.7% (inactive) |  | 
